Screening results (PubChem)
TGFb inhibitor = blocks TGF-b signaling. HepG2 CAGA-GFP TGF-b/SMAD3 reporter, GFP fluorescence, 18 h; TGF-beta stimulated, 500 pg/mL final. Potency, µM (titrated, usually from 46.1 µM), inactives show at the highest dose activity, negative = inhibition, most hits filed as inhibitors. actives 1.2% (n = 410,000); also: potency is read from the fitted curve at half-maximal effect; % is scaled to controls: 0 for no effect and ±100 for the full control effect; nearly all actives have a fitted effect of over 65% in size
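Using HEPG2 CAGA-GFP reporter cells at 1000 cells/well, we pinned test compounds, stimulated with recombinant TGF-beta (500 pg/mL final) and measured total well GFP after 18 h.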
IL1B secr inh = blocks inflammasome-driven IL-1 beta release; THP-1 LPS/ATP IL-1B secretion, AlphaLISA, 16 h; hits give low values; activity change, % at 57.5 µM; actives 4.7% (n = 360,000); in the data active = activity change below about -50%; inconclusive = mostly about -30% to -49%; also: % is scaled to controls: 0 for no effect and ±100 for the full control effect
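Secreted IL-1B measured by AlphaLISA bead assay after 16 h compound exposure of THP-1 cells; compounds (final up to 57.5 uM) added 1 h before LPS (250 ng/mL) and ATP (1.25 mM) stimulation; lower signal means less secretion.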
HepG2 tox = counter-screen for TGF-b inhibitors: cytotoxicity in HepG2 cells; HepG2 CAGA-GFP viability, ATP luminescence, 18 h; Potency, µM (titrated, usually from 46.1 µM), for inactives: top-dose activity change, negative = cytotoxicity, most hits filed as cytotoxic; actives 0.76% (n = 410,000); also: potency is read from the fitted curve at half-maximal effect
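HepG2 CAGA-GFP cells (1000/well, DMEM with 1% FBS) received compound, then TGF-beta at 500 pg/mL final, and were incubated 18 hours at 37 degrees C. Viability was read by CellTiter-Glo luminescence. Media-only wells were set as complete cell-killing and DMSO as no toxicity.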
DT40 TDP1 no CPT = qHTS for Inhibitors of human tyrosyl-DNA phosphodiesterase 1 (TDP1): qHTS in cells in absence of CPT; DT40 Tdp1-/- hTDP1 cells, no CPT, ATP luminescence, 48 h; Potency, µM (doses to about 46.2 µM), for inactives: at the highest dose activity change, negative = growth inhibition, usual class: inhibitors; actives 15% (n = 420,000); also: potency is read from the fitted curve at half-maximal effect; % is scaled to controls: 0 for no effect and ±100 for the full control effect; nearly all actives have a fitted effect of over 55% in size
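Camptothecin absent (DMSO only). Human TDP1-complemented DT40 knockout cells, 400 cells/well, 37 °C for minimum 48 hr; ATP measured via CellTiter-Glo, 30 min dark incubation, luminescence.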
TDP1 inh = TDP1 (human) enzyme inhibition | Q9NUW8 | recombinant TDP1, AlphaScreen DNA substrate cleavage | Potency, µM (doses to about 130 µM), without a hit: at the highest dose activity change, negative = inhibition, most hits filed as inhibitors | actives 0.28% (n = 350,000) | AID 485290; also: potency is read from the fitted curve at half-maximal effect; % is scaled to controls: 0 for no effect and ±100 for the full control effect; nearly all actives have a fitted effect of over 40% in size
Target sequence (Q9NUW8 whole entry, looked up): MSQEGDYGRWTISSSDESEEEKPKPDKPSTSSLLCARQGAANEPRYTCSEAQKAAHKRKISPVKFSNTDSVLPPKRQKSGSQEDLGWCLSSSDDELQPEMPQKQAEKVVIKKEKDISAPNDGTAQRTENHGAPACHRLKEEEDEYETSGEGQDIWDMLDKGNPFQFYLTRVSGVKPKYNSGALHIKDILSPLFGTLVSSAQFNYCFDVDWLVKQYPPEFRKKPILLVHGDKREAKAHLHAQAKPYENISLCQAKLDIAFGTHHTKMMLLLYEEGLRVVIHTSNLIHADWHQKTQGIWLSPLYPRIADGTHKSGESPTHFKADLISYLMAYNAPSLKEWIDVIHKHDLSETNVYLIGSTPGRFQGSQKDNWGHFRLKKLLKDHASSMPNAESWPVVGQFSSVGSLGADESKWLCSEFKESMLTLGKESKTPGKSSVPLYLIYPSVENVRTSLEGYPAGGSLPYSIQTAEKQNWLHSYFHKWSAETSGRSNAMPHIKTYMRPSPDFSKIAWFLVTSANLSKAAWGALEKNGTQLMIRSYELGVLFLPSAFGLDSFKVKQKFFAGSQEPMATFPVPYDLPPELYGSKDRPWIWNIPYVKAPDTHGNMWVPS
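AlphaScreen read-out: signal falls as enzyme removes the 3' tyrosine-FITC from a 5'-biotinylated DNA oligo (15 nM, 5 min, RT). Enzyme was E. coli-made recombinant Tdp1 at 1 nM, exposed to compound for 15 min beforehand; beads 10 ug/ml, 10 min.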
DT40 TDP1 CPT = growth inhibition of DT40 Tdp1-/-;hTDP1 cells with camptothecin (screen for TDP1 inhibitors); chicken DT40 Tdp1-/-;hTDP1 cells + 20 nM CPT, ATP luminescence, 48 h; actives 12% (n = 420,000); Potency, µM (titrated, usually from 46.2 µM), for the others: at the highest dose activity change, negative = growth inhibition, actives largely listed as inhibitors; also: potency is read from the fitted curve at half-maximal effect; % is scaled to controls: 0 for no effect and ±100 for the full control effect; nearly all actives have a fitted effect of over 55% in size
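Chicken DT40 Tdp1-/- cells complemented with human TDP1, 400 cells/well, exposed to compounds plus 20 nM camptothecin for at least 48 h at 37 C; viability read as ATP content by CellTiter-Glo luminescence.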
Numbers without * were called inactive; u = inconclusive; x = no result shown; [ ] = another dose, or the depositor's remark. This is a sample that favours compounds with a hit; in the whole collection about 18% have one here. Unless noted, calls follow the shape of the dose curve; as a rule, active = well fitted curve in the direction sought with a large enough effect; inconclusive = small, poorly fitted or top-dose-only effect, or another doubt; inactive = no such curve, though single readings can be large; an effect the other way counts as inactive or inconclusive.

SMILES	TGFb inhibitor	IL1B secr inh	HepG2 tox	DT40 TDP1 no CPT	TDP1 inh	DT40 TDP1 CPT
CCCOc1cccc(C(=O)N/N=C/c2ccoc2)c1	-12.6%	-6.9	-72.8%	21.5%	x	0.8%
Cc1ccc(N=C2SC(C(=O)Nc3ccc(OC(F)(F)F)cc3)C(N)=C2C(=O)Nc2c(C)cc(C)cc2C)cc1 (configuration not stated)	7.08µM*	-104.2*	11.2µM*	u	-2.6%	u
CC(C)Cn1nc(C(=O)Nc2cccc(C(=O)NC3CC3)c2)c2ccccc2c1=O	-6.8%	-1.4	-15.8%	18.4µM*	-2.8%[56.1 µM]	u
CN(c1ccccc1)S(=O)(=O)c1ccc(Cl)c(C(=O)Nc2ccccc2N2CCOCC2)c1	-10.4%	18.2	4.0%	7.31µM*	-2.0%	8.2µM*
Cc1ccc(S(=O)(=O)NC(Cc2ccccc2)C(=O)O)cc1C (configuration not stated)	-1.4%	8.4	-4.4%	4.1%	x	1.2%
COc1ccc(NC(=O)N2CCC(CN3CCCC3)CC2)c(OC)c1	-0.8%	x	3.2%	2.6%	-3.7%	0.0%
COc1ccc2c(=O)c3c(=O)n(-c4ccccc4)c(-c4ccc(C)cc4)nc3oc2c1	5.0%	59.6	30.9%	18.4µM*	-2.5%	-24.5%
Cc1nc(Nc2ccccc2C(F)(F)F)sc1C(=O)N(C)C	-0.9%	-51.5*	-11.7%	u	0.0%	-2.0%
CC1=NN(C(=O)c2ccc(C)o2)C(O)(c2ccccc2)C1 (configuration not stated)	0.0%	9.6	-24.1%	4.61µM*	3.4%	4.61µM*
CSCC[C@H](NC(=O)NCc1ccc(F)cc1)C(=O)O	-24.6%	8.7	-6.7%	u	2.1%	-4.0%
COc1ccccc1CNC(=O)CN(C)c1nn2c(=O)cc(C)nc2s1	1.5%	x	3.2%	-7.5%	0.0%	u
Cc1ccsc1/C=N/NC(=O)c1cccnc1	7.2%	23.6	1.9%	-1.1%	1.2%	-7.0%
Cc1ccccc1OCC(=O)Nc1ccc2nc(SCC(=O)N3CCOCC3)sc2c1	-11.6%	x	-28.3%	5.8µM*	0.5%	u
Cc1cnc(NC(=O)CSc2nnc(Cc3ccccc3)n2C)s1	-0.1%	18.5	4.3%	-4.8%	3.3%	-0.4%
c1ccc2oc(-c3csc(NCC4CCCO4)n3)cc2c1 (configuration not stated)	-20.5%	-26.2	0.9%	u	3.6%	u
Cc1ccc2c(c1)c1c(n2CC(O)Cn2c(C)nc3ccccc32)CCCC1 (configuration not stated)	u	-10.6	-96.4%	u	6.5%	23.1µM*
COC(=O)c1cc2oc3ccccc3c2n1CC(=O)Nc1cccc(SC)c1	u	x	-24.5%	-25.0%	6.8%	u
Cc1nn(-c2ccccc2)c2sc(C(=O)Nc3cccc(O)c3)cc12	u	x	-106.3%	23.1µM*	x	u
CC1=CC(C)(C)N(S(=O)(=O)c2ccc(C)cc2)c2ccc(C)cc21	u	-3.5	-35.5%	18.4µM*	0.0%	5.8µM*
CCNc1nc(NCC)nc(-n2nc(C)cc2C)n1	u	-2.3	1.6%	2.59µM*	0.0%	2.31µM*
CS(=O)(=O)N(CC(=O)Nc1ccc(Br)cc1)C1CCCCC1	-14.4%	-3.6	14.1%	23.1µM*	x	u
COc1cc(C(=O)CCN2CCC(c3ccccc3)C2)cc(OC)c1OC (configuration not stated)	u	-104.8*	-33.2%	5.8µM*	6.7%	4.61µM*
COc1c(Cl)cc(Cl)cc1C(=O)Nc1ccc(C(=O)O)cc1	u	20.3	-0.2%	-6.4%	-3.8%	-6.4%
O=C(NC1CCCCC1)C1c2ccccc2OCC(=O)N1Cc1ccccc1 (configuration not stated)	x	-3.2	x	u	x	-10.9%
COc1cc(Nc2nc3ccccc3nc2NS(=O)(=O)c2ccc([N+](=O)[O-])cc2)cc(OC)c1OC	u	-12.1	-22.9%	u	8.5%	10.3µM*
SMILES	TGFb inhibitor	IL1B secr inh	HepG2 tox	DT40 TDP1 no CPT	TDP1 inh	DT40 TDP1 CPT
COC(=O)N1CCC2(CCN(Cc3ccc(C#N)cc3)CC2)CC1	x	x	x	u	x	1.64µM*
COc1ccc(Cc2nc3ccc(C(=O)N4CCCC4)cc3o2)cc1	-1.2%	42.8	-4.0%	-8.1%	6.0%	-15.3%
COc1ccc(Nc2nc(N3CCCCC3)c3ccccc3n2)cc1	u	-101.2*	-61.7%	18.4µM*	6.2%	18.4µM*
Nc1cccc2c1C(=O)N(C(=O)/C=C/c1cccc(Br)c1)C2=O	-21.1%	-75.2*	-2.0%	23.1µM*	5.9%	10.3µM*
O=C(/C=C/NNC(=O)c1ccc(Cl)cc1)c1ccccc1	-17.5%	42.3	-12.2%	u	2.3%	u
Cc1ccc(C(=O)NC2CCN(CCCC(=O)c3ccc(F)cc3)CC2)cc1	5.1%	-21.3	-4.2%	-28.5%	-0.6%	-18.5%
COC(=O)C1=CN(Cc2ccc(C)cc2)C=C(C(=O)OC)C1c1ccc(F)c(F)c1	-0.7%	-26.9	0.6%	23.1µM*	x	u
